Bioassay records: PubChem, National Center for Advancing Translational Sciences (NCATS)
Lassa entry inh – blocks Lassa virus binding to or entry into cells | Potency, µM (doses to about 37.9 µM), usual class: inhibitors | hit rate 1.2% among 300,000 | AID 540256 | Lassa virus pseudotype entry inhibition, cell reporter; calls by dose curve; tested in HEK293 cells; further: nearly all actives have a fitted effect of over 50% in size
SARS PLP yeast – blocks SARS-CoV papain-like protease in a yeast assay. hit rate 0.19% among 330,000. S. cerevisiae expressing SARS-CoV PLpro, growth rescue. Potency, µM (series often up to 32.9 µM), actives largely listed as activators; calls by dose curve; further: nearly all actives have a fitted effect of over 55% in size
FMDV inh – blocks foot and mouth disease virus | FMDV antiviral cell-based qHTS | Potency, µM (doses to about 57.9 µM), usual class: inhibitors | hit rate 1.2% among 410,000 | AID 1159524; calls by dose curve; tested in HEK293T cells; further: read-out not given here; nearly all actives have a fitted effect of over 45% in size
HCV inhibitor – blocks hepatitis C virus; AID 651820; Huh7.5.1 HCVcc-Cre infection, luciferase reporter, 44 h; hit rate 3.4% among 340,000; Potency, µM (titrated, usually from 41.8 µM), actives largely listed as inhibitors; active means well fitted inhibition curve with a large enough effect; inconclusive means small, poorly fitted or top-dose-only effect, or another doubt; inactive means no such curve, though single readings can be large or run the other way
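Infectious HCV cell culture screen: compound-treated cells (1,000/well, pre-plated 4 h) are infected with HCVcc-Cre at roughly 0.5 moi and grown 44 h. Infection is quantified by luciferase signal after 15 min substrate incubation at room temperature.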
MARV entry inh – inhibitors of Marburg virus binding or cell entry | Potency, µM (top dose mostly 37.8 µM), actives largely listed as inhibitors | hit rate 1.8% among 300,000 | Marburg virus pseudotyped entry inhibition, cell reporter; calls by dose curve; tested in HEK293 cells
HCMV antiviral – blocks human cytomegalovirus replication; activity change, negative = inhibition, % at 57.5 µM; hit rate 4.5% among 410,000; HFF cells, HCMV-luciferase reporter, 72 h; stronger effect = lower value; in the data active means activity change below about -60%; inconclusive means no clear call, values can overlap the other calls; inactive means above about -39%
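Two compound doses tested in HFFs infected with HCMV-luciferase, MOI 1 PFU/cell, 72 h at 37C. Lysate luminescence read with OneGlo; data normalized against buffer-only and 10uM Salinomycin inhibitor controls.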
Numbers stand for hits; – = inactive; ? = inconclusive; · = no result given; ! = a repeat was not active; [ ] = another dose, or the depositor's remark. Compounds with a hit are over-represented: about 8% of the library has one in this group of screens.

SMILES	Lassa entry inh	SARS PLP yeast	FMDV inh	HCV inhibitor	MARV entry inh	HCMV antiviral
Cc1nn(Cc2c(Cl)cccc2Cl)c(C)c1NC(=O)c1cnn2c(C(F)F)cc(-c3ccccc3)nc12	–	–	–	–	–	–
COc1cccc(-n2c(-c3ccco3)nc3c(cnn3-c3ccc(C)cc3)c2=O)c1	?	·	?	·	–	-76
CC(C)=C1CCC(C)CC1=NNC(N)=S (stereo unspecified)	?	·	?	?	–	–
Cc1onc(-c2ccccc2)c1C(=O)NCCN1Cc2ccccc2OC(c2ccsc2)C1 (stereo unspecified)	·	·	–	·	·	·
Cc1cccc(N2CCN(C(=O)c3ccoc3C)CC2)c1C	?	–	?	?	?	–
CC(=O)N1CCN(c2ccc(NC(=O)c3cc(Cl)ccc3Cl)cc2)CC1	·	–	–	–	·	–
Cc1nc(Sc2nnnn2C)c2c3c(sc2n1)CCC3	?	–	?	–	?	-102.7
O=C1CC(c2cccc(Br)c2)c2cc3c(cc2N1)CCC3 (stereo unspecified)	?	–	?	?	?	-65.4
COC(=O)c1cc(C#N)c(N2CC(C)OC(C)C2)nc1C (stereo unspecified)	–	–	–	–	–	–
COC(=O)C1=C(c2cccc3c2S(=O)(=O)c2ccccc2-3)C[C@@H]2CC[C@H]1N2C(=O)N1CCc2cc(OC)c(OC)cc2C1	·	–	–	10µM	·	–
CCn1ccc2cc(S(=O)(=O)N3CCC(C(=O)NCCc4ccc(C)cc4)CC3)ccc21	–	·	–	·	·	–
c1cn(-c2ccnc(-c3ccc4c(c3)OCO4)n2)cn1	·	·	–	·	·	·
COn1c(-c2ccccc2)nc2c1CCc1c-2no[n+]1[O-]	–	–	–	–	–	-80.1
CC(=O)Nc1cc(-c2cccnc2)cn2c(-c3cccc(C(F)(F)F)c3)cnc12	·	·	–	·	·	-62
CCN(CC)CC(=O)N1c2ccccc2Oc2c(c(=O)n(C)c(=O)n2C)C1c1cccc([N+](=O)[O-])c1 (stereo unspecified)	–	–	–	–	–	–
CCCCNC(=O)C(c1ccc(OCC(=O)OC)c(C(=O)OC)c1)N(CCOC)C(=O)CCCCCN1C(=O)NC(c2ccc(-c3ccccc3)cc2)C(C(=O)OCc2ccccc2)=C1C (stereo unspecified)	·	–	·	·	·	-95
CC(C)(C)C(=O)Nc1ccc(C(=O)N/N=C/c2ccccc2OC(=O)c2ccc(Cl)cc2)cc1	?	–	–	10µM	?	–
Cc1onc(-c2ccccc2)c1C(=O)Nc1ccc(S(=O)(=O)N2CCCC2)cc1	?	–	–	–	?	–
CC1(C)Cc2ccccc2C(NNC(=O)c2ccncc2)=N1	–	–	–	–	–	–
COCCn1c(=O)[nH]c2cc(C(=O)N3CCN(c4ccc(F)cc4)CC3)ccc2c1=O	–	·	–	·	–	–
COc1ccc(-c2nnc(SCC(=O)NCc3ccccc3)nc2-c2ccc(OC)c(OC)c2)cc1OC	?	·	–	·	·	-78
CCS(=O)(=O)c1ncc(N(Cc2ccccc2)Cc2ccco2)c(C(=O)Nc2ccccc2C)n1	–	·	–	·	–	–
CN(C)CCNC(=O)c1cccc(-c2cnc3c(NC=O)cc(-c4ccc(S(C)(=O)=O)cc4)cn23)c1	·	·	–	·	·	-66
COc1ccc(CNC(=O)CSc2nnc3c(n2)[nH]c2ccccc23)cc1	–	–	–	–	–	–
c1ccc(-c2nc3ccccc3n2C(c2ccccc2)c2nc3ccccc3[nH]2)cc1 (stereo unspecified)	·	·	–	·	·	–
SMILES	Lassa entry inh	SARS PLP yeast	FMDV inh	HCV inhibitor	MARV entry inh	HCMV antiviral
COC(=O)C1=C(c2cccc3c2S(=O)(=O)c2ccccc2-3)C[C@@H]2CC[C@H]1N2C(=O)N1CCOCC1	·	–	–	–	·	–
COc1ccc(-c2nc3c(n2O)CCc2c-3no[n+]2[O-])cc1	·	–	–	–	·	-68.3
CC(C)c1onc(C(=O)NCc2cccs2)c1[N+](=O)[O-]	·	–	–	–	·	-68.0
O=C(Cc1ccc(-c2ccccc2)cc1)NCCS(=O)(=O)N1CCN(c2ccccc2)CC1	–	·	–	·	·	–
CCOC(=O)c1cc(S(=O)(=O)Nc2cc(F)ccc2C)[nH]n1	–	·	–	·	·	–
CCSc1ncc(Cl)c(C(=O)N(Cc2ccccc2)Cc2ccco2)n1	–	·	–	·	–	-100
Cc1c(Cl)cccc1NC(=O)CCCCCN1C(=O)CCC1=O	–	–	–	–	–	–
COC(=O)[C@H]1C(=O)C[C@@](C)(O)[C@@H](C(=O)OC)[C@@H]1c1ccccc1F	·	·	·	·	–	·
CCNc1nc2c(c(=O)n(C)c(=O)n2C)n1Cc1ccc(Cl)cc1	·	–	–	3.5µM	·	-66
O=C(c1cccs1)N1C[C@@H](O)[C@@H](n2cc(-c3ccc(F)cc3)nn2)C[C@@H]1c1ccc(Cl)cc1	–	·	·	·	·	·
Cc1onc(-c2c(F)cccc2Cl)c1C(=O)Nc1cc(S(=O)(=O)N2CCCCC2)ccc1O	?	·	?	?	?	-100
CC(NC(=S)Nc1ccccc1OC(F)F)C(C)(C)C (stereo unspecified)	–	11.2µM	–	–	–	-65.2
O=C(CCC(=O)N1CCSc2ccccc21)NCc1ccccc1Cl	·	·	–	·	–	-61.9
COC(=O)[C@@H]1[C@@H](C#N)C2(c3ccccc3-c3ccccc32)N(c2ccc(Cl)cc2)N1C#N	?	–	25µM	?	?	–
COc1ccc(OC)c(NC(=O)c2cc3n(n2)C(C(F)(F)F)CC(c2ccc4c(c2)OCO4)N3)c1 (stereo unspecified)	–	–	–	31.6µM	–	–
COc1ccccc1NC(=O)CSc1nnc2c(n1)[nH]c1ccccc12	11µM	·	?	·	–	–
CC(C)N1CCN(c2ccc(OCC3COC(Cn4cncn4)(c4ccc(Cl)cc4Cl)O3)cc2)CC1 (stereo unspecified)	–	·	–	?	?	–
COc1ccccc1NC(=O)CSc1nnc2c3ccccc3n(C(C)C)c2n1	?	·	?	·	?	-61
CCCSc1ncc(Cl)c(C(=O)N(Cc2ccc(Cl)cc2)Cc2ccco2)n1	–	·	?	·	?	-66
CCCS(=O)(=O)c1ncc(Cl)c(C(=O)N(Cc2ccccc2)Cc2ccco2)n1	?	·	16µM	·	?	-98
COc1cccc(C(=O)NCC2Cc3cccc(-c4nc(C)cnc4C)c3O2)c1OC (stereo unspecified)	·	·	–	·	·	·
Cc1cc(NC(=O)c2ccc3c(c2)OCCO3)ccc1NC(=O)c1ccco1	?	–	–	?	?	–
CN(C)CCNC(=O)c1cccc(-c2cnc3c(NC=O)cc(-c4cc(F)c(F)c(F)c4)cn23)c1	·	·	–	·	·	-76
OCCCCCN=c1cc(-c2ccccc2)oc2ccc(Cl)cc12	?	–	–	?	?	-61.9
